PubChem BioAssay (EPA / NIEHS)
Activity calls are given as the source filed them. Rule for the calls: active = hit-call score of the fitted dose curve at least 0.9, where 1 is the maximum; inactive = score below 0.9.

What was measured:
[1] = read-out: Macrophage colony-stimulating factor (MCSF), CSF1 (gene 1435); assay: BSK_hDFCGF_MCSF: BioMAP Diversity Plus: hDFCGF Assay for Macrophage colony-stimulating factor (MCSF) Biomarker Activity (AID 2283060); details: primary human foreskin fibroblasts; actives raise or lower the signal
Outline: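 Human foreskin fibroblast primary cultures; M-CSF measured by ELISA 24 hours after chemical dosing. Bidirectional fitting relative to DMSO, with overt cytotoxicity tracked by parallel SRB total-protein staining (0.1% SRB, 10% TCA fixation, 560 nm).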

[2] = BSK_hDFCGF_SRB: Viability Assessment in the BioMAP Diversity Plus: hDFCGF Assay (AID 2283061); details: primary human foreskin fibroblasts;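 note: cells exposed to compound for 24 h before the read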
Outline: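 Human foreskin fibroblasts in 96-well plates were treated 24 h. Total protein was measured by 0.1% SRB staining after 10% TCA fixation, read at 560 nm. Data were fitted bidirectionally against DMSO.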

[3] = read-out: TIMP metallopeptidase inhibitor 1 (TIMP1), TIMP1 (gene 7076); assay: BSK_hDFCGF_TIMP1: BioMAP Diversity Plus: hDFCGF Assay for TIMP metallopeptidase inhibitor 1 (TIMP1) Biomarker Activity (AID 2283062); details: primary human foreskin fibroblasts; actives raise or lower the signal
Outline: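 Human foreskin fibroblast primary cultures dosed for 24 h; secreted/surface TIMP-1 quantified by ELISA. Bidirectional curve fitting against DMSO baseline; cytotoxicity tracked in parallel cultures by SRB total-protein staining.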

[4] = read-out: Monokine induced gamma interferon (MIG), CXCL9 (gene 4283); assay: BSK_hDFCGF_MIG: BioMAP Diversity Plus: hDFCGF Assay for Monokine induced gamma interferon (MIG) Biomarker Activity (AID 2283063); details: primary human foreskin fibroblasts; actives raise or lower the signal
Outline: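 MIG/CXCL9 measured by ELISA 24 h after dosing primary human skin fibroblasts. Activity fitted in both directions against DMSO controls. Cytotoxicity was checked in parallel cultures by SRB staining read at 560 nm.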

[5] = read-out: Matrix Metallopeptidase 1 (MMP1), MMP1 (gene 4312); assay: BSK_hDFCGF_MMP1: BioMAP Diversity Plus: hDFCGF Assay for Matrix Metallopeptidase 1 (MMP1) Biomarker Activity (AID 2283064); details: primary human foreskin fibroblasts; actives raise or lower the signal
Outline: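 ELISA read-out of MMP1 from human foreskin fibroblasts (primary skin cells), 24 h post-dose. Gain or loss of signal was fitted bidirectionally versus DMSO negative control; cytotoxicity was checked by SRB in parallel cultures.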

[6] = read-out: Vascular cell adhesion molecule 1 (VCAM1), VCAM1 (gene 7412); assay: BSK_hDFCGF_VCAM1: BioMAP Diversity Plus: hDFCGF Assay for Vascular cell adhesion molecule 1 (VCAM1) Biomarker Activity (AID 2283065); details: primary human foreskin fibroblasts; actives raise or lower the signal;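 for AC50: VCAM-1 protein level quantified by ELISA after 24 h chemical exposure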
Outline: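 Human foreskin fibroblast primary cells dosed with chemical, VCAM-1 measured by ELISA at 24 h. Bidirectional curve fitting relative to DMSO as negative control/baseline.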

[7] = read-out: Plasminogen activator inhibitor-1 (PAI1), SERPINE1 (gene 5054); assay: BSK_hDFCGF_PAI1: BioMAP Diversity Plus: hDFCGF Assay for Plasminogen activator inhibitor-1 (PAI1) Biomarker Activity (AID 2283066); details: primary human foreskin fibroblasts; actives raise or lower the signal
Outline: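 Fibroblasts from human foreskin were treated with test chemical. After 24 h, PAI-1 was measured by ELISA. Activity was fitted in both directions relative to DMSO.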

[8] = read-out: Intercellular Adhesion Molecule 1 (ICAM1), ICAM1 (gene 3383); assay: BSK_KF3CT_ICAM1: BioMAP Diversity Plus: KF3CT Assay for Intercellular Adhesion Molecule 1 (ICAM1) Biomarker Activity (AID 2283067); details: primary human keratinocytes with fibroblasts; actives raise or lower the signal
Outline: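 Human keratinocyte–foreskin fibroblast co-culture was treated for 24 h. Cell-surface ICAM-1 was quantified by ELISA, fitted bidirectionally relative to DMSO. Cytotoxicity was checked in parallel cultures by SRB total-protein staining.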

[9] = read-out: Interferon-gamma inducible Protein 10 (IP10), CXCL10 (gene 3627); assay: BSK_KF3CT_IP10: BioMAP Diversity Plus: KF3CT Assay for Interferon-gamma inducible Protein 10 (IP10) Biomarker Activity (AID 2283068); details: primary human keratinocytes with fibroblasts; actives raise or lower the signal
Outline: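 Signal is secreted/surface IP-10 by ELISA in a human primary skin co-culture of keratinocytes and foreskin fibroblasts, taken 24 h post-dosing; DMSO served as negative control.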

[10] = BSK_KF3CT_SRB: Viability Assessment in the BioMAP Diversity Plus: KF3CT Assay (AID 2283069); details: primary human keratinocytes with fibroblasts;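 note: total protein by sulforhodamine B staining as a cytotoxicity measure; read 24 h after compound addition; fitted for both signal gain and loss against DMSO baseline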
Outline: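 SRB read-out at 560 nm (0.1% stain, TCA-fixed cells) gauges overt cytotoxicity in a human skin keratinocyte–fibroblast co-culture 24 h post-dosing. Signal change was fitted bidirectionally relative to DMSO control.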

In the case of `C=CCOC(=O)c1ccccc1C(=O)OCC=C`, the outcome [1] is reported as “inactive”, the outcome [2] is reported as “inactive” and the outcome [3] is reported as “inactive”. For the same compound, the outcome [4] was “inactive”, the outcome [5] was “inactive” and the outcome [6] was “inactive”. For the same compound, the outcome [7] was “inactive”, the outcome [8] was “inactive” and the outcome [9] was “inactive”.
In the case of `CCCCCCCCCCCCCCCC`, the outcome [1] is reported as “inactive”, the outcome [2] is reported as “inactive” and the outcome [3] is reported as “inactive”. The outcome [4] was “inactive”, the outcome [5] was “inactive” and the outcome [6] was “inactive”. The outcome [7] was “inactive”, the outcome [8] was “inactive” and the outcome [9] was “inactive”.
In the case of `COc1cc(S(=O)(=O)O)c(C)cc1N=Nc1c(O)ccc2cc(S(=O)(=O)O)ccc12`, the outcome [1] is reported as “inactive”, the outcome [2] is reported as “inactive” and the outcome [3] is reported as “inactive”. For the same compound, the outcome [4] was “inactive”, the outcome [5] was “inactive” and the outcome [6] was “inactive”. For the same compound, the outcome [7] was “inactive”, the outcome [8] was “inactive” and the outcome [9] was “inactive”.
For `NCC1(Cc2noc(=O)[nH]2)CCCCC1`, the outcome [1] was “inactive”, the outcome [2] was “inactive” and the outcome [3] was “inactive”. The outcome [4] was “inactive”, the outcome [5] was “inactive” and the outcome [6] was “inactive”. For the same compound, the outcome [7] was “inactive”, the outcome [8] was “inactive” and the outcome [9] was “inactive”.
With `CC(=O)C(C)=CC1C(C)=CCCC1(C)C` (stereo unspecified) the outcome [1] was “inactive”, the outcome [2] was “inactive” and the outcome [3] was “inactive”. The outcome [4] was “inactive”, the outcome [5] was “inactive” and the outcome [6] was “inactive”. For the same compound, the outcome [7] was “inactive”, the outcome [8] was “inactive” and the outcome [9] was “inactive”.
In the case of `CNCc1cc(F)ccc1Oc1ccc(Cl)c(Cl)c1`, the outcome [1] is reported as “inactive”, the outcome [2] is reported as “inactive” and the outcome [3] is reported as “inactive”. For the same compound, the outcome [4] was “inactive”, the outcome [5] was “inactive” and the outcome [6] was “inactive”. The outcome [7] was “inactive”, the outcome [8] was “inactive” and the outcome [9] was “inactive”.
For `Cc1c(C(=O)O)c(O)cc2c1C(=O)c1c(O)c([C@@H]3O[C@H](CO)[C@@H](O)[C@H](O)[C@H]3O)c(O)c(O)c1C2=O`, the outcome [1] was “inactive”, the outcome [2] was “inactive” and the outcome [3] was “inactive”. The outcome [4] was “inactive”, the outcome [5] was “inactive” and the outcome [6] was “inactive”. For the same compound, the outcome [7] was “inactive”, the outcome [8] was “inactive” and the outcome [9] was “inactive”.
With `NC(=O)Cn1c(=O)cc(CCN2CCN(c3nccc4sccc34)CC2)c2ccc(F)cc21` the outcome [1] was “inactive”, the outcome [2] was “inactive” and the outcome [3] was “inactive”. The outcome [4] was “inactive”, the outcome [5] was “inactive” and the outcome [6] was “inactive”. The outcome [7] was “inactive”, the outcome [8] was “inactive” and the outcome [9] was “inactive”.
In the case of `COCCOCCOC`, the outcome [1] is reported as “inactive”, the outcome [2] is reported as “inactive” and the outcome [3] is reported as “inactive”. For the same compound, the outcome [4] was “inactive”, the outcome [5] was “inactive” and the outcome [6] was “inactive”. The outcome [7] was “inactive”, the outcome [8] was “inactive” and the outcome [9] was “inactive”. The outcome [10] was “inactive”.
With `Cc1cc(=O)[nH]c(=S)[nH]1` the outcome [1] was “inactive”, the outcome [2] was “inactive” and the outcome [3] was “inactive”. The outcome [4] was “inactive”, the outcome [5] was “inactive” and the outcome [6] was “inactive”. The outcome [7] was “inactive”, the outcome [8] was “inactive” and the outcome [9] was “inactive”. The outcome [10] was “inactive”.
For `Nc1nc(N)c2nc(CNc3ccc(C(=O)N[C@@H](CCC(=O)O)C(=O)O)cc3)cnc2n1`, the outcome [1] was “inactive”, the outcome [2] was “inactive” and the outcome [3] was “inactive”. For the same compound, the outcome [4] was “inactive”, the outcome [5] was “inactive” and the outcome [6] was “inactive”. For the same compound, the outcome [7] was “inactive”, the outcome [8] was “inactive” and the outcome [9] was “inactive”. The outcome [10] was “inactive”.
In the case of `CC1=C(/C=C/C(C)=C/C=C/C(C)=C/CO)C(C)(C)CCC1`, the AC50 [1] is reported as 24.2 µM (active), the AC50 [2] is reported as 37.8 µM (active) and the outcome [3] is reported as “inactive”. The AC50 [4] was 27 µM (active), the outcome [5] was “inactive” and the AC50 [6] was 20.9 µM (active). For the same compound, the AC50 [7] was 20.9 µM (active), the outcome [8] was “inactive” and the AC50 [9] was 31.4 µM (active). For the same compound, the outcome [10] was “inactive”.
In the case of `Cc1ccccc1Cl`, the outcome [1] is reported as “inactive”, the outcome [2] is reported as “inactive” and the outcome [3] is reported as “inactive”. The outcome [4] was “inactive”, the outcome [5] was “inactive” and the outcome [6] was “inactive”. For the same compound, the outcome [7] was “inactive”, the outcome [8] was “inactive” and the outcome [9] was “inactive”. The outcome [10] was “inactive”.
In the case of `CCCCCCCCCCO`, the outcome [1] is reported as “inactive”, the outcome [2] is reported as “inactive” and the outcome [3] is reported as “inactive”. The outcome [4] was “inactive”, the outcome [5] was “inactive” and the outcome [6] was “inactive”. The outcome [7] was “inactive”, the outcome [8] was “inactive” and the outcome [9] was “inactive”. The outcome [10] was “inactive”.
In the case of `CCCCc1ccc2c(n1)[C@@H](c1ccc(OC)cc1C[C@H](C)C(=O)O)[C@H](C(=O)O)[C@H]2c1ccc2c(c1)OCO2`, the outcome [1] is reported as “inactive”, the outcome [2] is reported as “inactive” and the outcome [4] is reported as “inactive”. For the same compound, the outcome [5] was “inactive”, the outcome [6] was “inactive” and the outcome [7] was “inactive”. The outcome [8] was “inactive” and the outcome [9] was “inactive”.
For `CC(=O)OCCOCCOCCOC(C)=O`, the outcome [1] was “inactive”, the outcome [2] was “inactive” and the outcome [4] was “inactive”. For the same compound, the outcome [5] was “inactive”, the outcome [6] was “inactive” and the outcome [7] was “inactive”. For the same compound, the outcome [8] was “inactive” and the outcome [9] was “inactive”.
In the case of `Cc1cccc(Nc2cc(Cl)nc(SCC(=O)O)n2)c1C`, the outcome [1] is reported as “inactive”, the outcome [2] is reported as “inactive” and the outcome [3] is reported as “inactive”. For the same compound, the outcome [4] was “inactive”, the outcome [5] was “inactive” and the outcome [6] was “inactive”. For the same compound, the outcome [7] was “inactive”, the outcome [8] was “inactive” and the outcome [9] was “inactive”. For the same compound, the outcome [10] was “inactive”.
With `Oc1ccc2c(c1)OC[C@@H](N1CCC(O)(c3ccc(F)cc3)CC1)[C@H]2O` the outcome [1] was “inactive”, the outcome [2] was “inactive” and the outcome [3] was “inactive”. The outcome [4] was “inactive”, the outcome [5] was “inactive” and the outcome [6] was “inactive”. The outcome [7] was “inactive”, the outcome [8] was “inactive” and the outcome [9] was “inactive”. For the same compound, the outcome [10] was “inactive”.
With `CCCCOC(=O)CCCCCCCCC(=O)OCCCC` the outcome [1] was “inactive”, the outcome [2] was “inactive” and the outcome [3] was “inactive”. The outcome [4] was “inactive”, the outcome [5] was “inactive” and the outcome [6] was “inactive”. For the same compound, the outcome [7] was “inactive”, the outcome [8] was “inactive” and the outcome [9] was “inactive”. The outcome [10] was “inactive”.
With `CC1(C)CC(N=C=O)CC(C)(CN=C=O)C1` (stereo unspecified) the outcome [1] was “inactive”, the outcome [2] was “inactive” and the outcome [4] was “inactive”. For the same compound, the outcome [5] was “inactive”, the outcome [6] was “inactive” and the outcome [7] was “inactive”. For the same compound, the outcome [8] was “inactive” and the outcome [9] was “inactive”.
For `Clc1cc(Cl)c(Cl)cc1Cl`, the outcome [1] was “inactive”, the outcome [2] was “inactive” and the outcome [3] was “inactive”. The outcome [4] was “inactive”, the outcome [5] was “inactive” and the outcome [6] was “inactive”. For the same compound, the outcome [7] was “inactive”, the outcome [8] was “inactive” and the outcome [9] was “inactive”. For the same compound, the outcome [10] was “inactive”.
